From PubChem BioAssay (NCI)
The panel holds about 79,000 compounds, 15% with a hit somewhere; the sample as a whole holds those more often. Unmarked numbers belong to inactive results. The source made the active and inactive calls. Rule as the data show it: active = growth inhibition above about 70%; inactive = the rest.

Experiments:
[1] = NCI Yeast Anticancer Drug Screen. Data for the rad50 strain (AID 155);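 also: 0% = growth of vehicle-only cultures of the same strain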; settings: S. cerevisiae rad50 strain growth inhibition, hits give high values
Outline: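 Compounds were tested on a yeast strain with an engineered DNA damage repair alteration; the reported value is growth inhibition normalised to vehicle treatment.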

[2] = NCI Yeast Anticancer Drug Screen. Data for the mec2-1 strain (AID 157); settings: S. cerevisiae mec2-1 strain, hits give high values
Outline: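 Using mec2-1 yeast: add compound, measure growth, express inhibition versus vehicle-treated cultures.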

[3] = NCI Yeast Anticancer Drug Screen. Data for the sgs1 mgt1 strain (AID 161);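 also: 0% = growth of cultures given vehicle only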; settings: S. cerevisiae sgs1 mgt1 strain, hits give high values
Outline: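 Percent growth inhibition was derived by comparing compound-exposed mutant yeast with vehicle-exposed cultures. The strain carries alterations in DNA damage repair.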

[4] = NCI Yeast Anticancer Drug Screen. Data for the cln2 rad14 strain (AID 165);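 also: 0% = growth equal to vehicle treated cultures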; settings: S. cerevisiae cln2 rad14 strain, hits give high values
Outline: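 Yeast strain cln2 rad14, bearing defects in cell cycle control and DNA repair, serves as the test system; values reflect growth inhibition compared with vehicle.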

[5] = NCI Yeast Anticancer Drug Screen. Data for the bub3 strain (AID 167); settings: S. cerevisiae bub3 mutant strain, hits give high values
Outline: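 Growth of a checkpoint-deficient yeast mutant is measured after compound exposure. Values represent inhibition relative to vehicle.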

[6] = NCI Yeast Anticancer Drug Screen. Data for the mlh1 rad18 strain (AID 175); settings: S. cerevisiae mlh1 rad18 strain growth inhibition, hits give high values
Outline: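 Steps: expose repair-defective yeast to compound; measure growth; express inhibition against vehicle-treated controls.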

[7] = at 5.0 µM (retest, dose inferred, filed as 0.5)
[8] = at 50.0 µM (retest, dose inferred, filed as 5.0)

Structure (SMILES) | growth inhibition [1, 7] | growth inhibition [1, 8] | growth inhibition ([1]; at 50.0 µM) | growth inhibition [2, 7] | growth inhibition [2, 8] | growth inhibition ([2]; at 50.0 µM) | growth inhibition [3, 7] | growth inhibition [3, 8] | growth inhibition ([3]; at 50.0 µM) | growth inhibition [4, 7] | growth inhibition [4, 8] | growth inhibition ([4]; at 50.0 µM) | growth inhibition [5, 7] | growth inhibition [5, 8] | growth inhibition ([5]; at 50.0 µM) | growth inhibition [6, 7] | growth inhibition [6, 8] | growth inhibition ([6]; at 50.0 µM)
FC(F)(F)c1cccc(CCl)c1 | -1% | 3% | 24.8% | 0% | 1% | -5.7% | -1% | 1% | -17.4% | -5% | -6% | -20.2% | -3% | 7% | -8.25% | -2% | 4% | 38.5%
ClCCN(CCCl)B(N(CCCl)CCCl)N(CCCl)CCCl | -1% | -6% | 98.8% (active) | -23% | 0% | 99.3% (active) | -11% | 10% | 99.1% (active) | 0% | -2% | 99.2% (active) | 3% | -6% | 98.8% (active) | -13% | -26% | 99.3% (active)
COc1cc(C=Nc2cc[c]([Hg][O]C(C)=O)cc2)ccc1O | 4% | 23% | 99.5% (active) | -1% | 67% | 99.5% (active) | 2% | 67% | 99.4% (active) | -4% | 22% | 99.3% (active) | 3% | 75% (active) | 99.3% (active) | 0% | 56% | 99.3% (active)
CN(C)C(=S)[S][Sb]([c]1ccccc1)[c]1ccccc1 | 97% (active) | 99% (active) | 70.6% (active) | 99% (active) | 99% (active) | 83.5% (active) | 93% (active) | 99% (active) | 90.3% (active) | 89% (active) | 97% (active) | 57.1% | 98% (active) | 75% (active) | 98.3% (active) | 99% (active) | 99% (active) | 90.5% (active)
N#C[SH2+].N#C[SH2+].N#C[SH2+].N#C[SH2+].[Cu+2].c1ccc(C[P+](c2ccccc2)(c2ccccc2)c2ccccc2)cc1 | 14% | 87% (active) | 96.8% (active) | 5% | 95% (active) | 97.8% (active) | 21% | 91% (active) | 97.9% (active) | -8% | 82% (active) | 90.7% (active) | 5% | 90% (active) | 92.9% (active) | 45% | 97% (active) | 97.2% (active)
N#CC(Nc1c(N)nc(-c2ccccc2)nc1N)c1ccc(N(CCCl)CCCl)cc1 (configuration not stated) | 4% | 45% | 57.5% | -18% | 26% | 66% | 2% | 43% | 59.8% | -10% | 9% | 53.1% | -4% | -4% | 0.75% | 27% | 90% (active) | 55.6%
Cn1c(=O)c2[nH]cnc2n(C)c1=O.[CH2-]C(Cc1cccc2cc(C(=O)O)c(=O)oc12)OC.[Hg+2].[OH-] (configuration not stated) | 1% | 6% | 46% | -3% | 14% | 96.7% (active) | -6% | 21% | 93.5% (active) | 25% | -29% | 93.2% (active) | -20% | -16% | 96.8% (active) | -7% | 17% | 98.3% (active)
O=[N+]([O-])c1cc2c([N+](=O)[O-])cccc2o1 | 15% | 98% (active) | 95.9% (active) | 8% | 99% (active) | 99.7% (active) | 19% | 99% (active) | 99.2% (active) | 0% | 99% (active) | 97.3% (active) | 7% | 98% (active) | 99.5% (active) | 74% (active) | 99% (active) | 99.5% (active)
CCOP(=O)(OCC)Oc1cc(C)c(SC#N)c(C)c1 | -6% | -7% | 29.6% | -2% | 3% | 20.6% | 10% | 25% | 17.1% | -7% | -6% | 66.3% | -3% | 18% | 53.7% | 10% | 76% (active) | 34%
